# Assay results taken from the supplement of paper PMC8728848.
# Only a selection was taken, and the strongest signals are over-represented in it overall.
# B1: Sebin1 (Coprinopsis cinerea), A8PEE3 (protein)
# chain: MTSPFYAHIHNVQDDNTWRFTLIFANRATADEWWRAISEAPANTSIAKSITRVTPQYYTHDVNIWNIWNFFADGNIKSISERFRGRLFIVLENDRGGRGITVIPPVPIVDHVSGNWFYIRSKTAPHLFWYYDERRSSIYASKEKRTRFKISIRNPSSQTPKNAIMINTDDVTIHIKENLYVGVDNNLGHIIPTRAYRTFKFGELESGAIAGFDVVENIEERCSSTFDGASLSISGPDSSSPGEPWELV
# Tests used:
# Test in all cases: glycan array binding signal (z-score within array); higher = stronger binding
# Settings in all cases: glycan notation: IUPAC condensed, linker removed
# [1] = target: Fuc(a1-2)Gal(b1-4)GlcNAc(b1-6)GalNAc
# How it was run: (§1)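 Columns mapping to the same glycan were averaged after glycan names were converted to IUPAC-condensed notation. The data come from 3228 arrays in the Consortium for Functional Glycomics database, limited to those with an available protein sequence. Binding is reported as a within-array Z-score averaged across arrays of one protein sequence and across linkers.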
# [2] = target: Fuc(a1-2)[Gal(a1-3)]Gal(b1-3)GalNAc
# How it was run: as §1
# [3] = target: Fuc(a1-2)[Gal(a1-3)]Gal(b1-3)GlcNAc
# How it was run: as §1
# [4] = target: Fuc(a1-2)[Gal(a1-3)]Gal(b1-3)GlcNAc(b1-2)Man(a1-3)[Fuc(a1-2)[Gal(a1-3)]Gal(b1-3)GlcNAc(b1-2)Man(a1-6)]Man(b1-4)GlcNAc(b1-4)[Fuc(a1-6)]GlcNAc
# How it was run: as §1
# [5] = target: Fuc(a1-2)[Gal(a1-3)]Gal(b1-4)GlcNAc(b1-3)[Fuc(a1-2)[Gal(a1-3)]Gal(b1-4)GlcNAc(b1-6)]GalNAc
# How it was run: as §1
# [6] = target: Fuc(a1-2)[GalNAc(a1-3)]Gal(b1-4)GlcNAc(b1-3)[Fuc(a1-2)[GalNAc(a1-3)]Gal(b1-4)GlcNAc(b1-6)]GalNAc
# How it was run: as §1
# [7] = target: Fuc(a1-3)[Gal(b1-4)]GlcNAc(b1-3)Gal(b1-4)[Fuc(a1-3)]GlcNAc(b1-3)Gal(b1-4)[Fuc(a1-3)]GlcNAc
# How it was run: as §1
# [8] = target: Gal(a1-3)Gal(b1-3)[Fuc(a1-4)]GlcNAc(b1-2)Man(a1-3)[Gal(a1-3)Gal(b1-3)[Fuc(a1-4)]GlcNAc(b1-2)Man(a1-6)]Man(b1-4)GlcNAc(b1-4)GlcNAc
# How it was run: as §1
# [9] = target: Gal(b1-3)GalNAc(b1-3)Gal(a1-4)Gal(b1-4)Glc
# How it was run: as §1
# [10] = target: Gal(b1-3)GlcNAc(a1-3)Gal(b1-4)GlcNAc
# How it was run: as §1
# [11] = target: Gal(b1-3)GlcNAc(b1-2)Man(a1-3)[GlcNAc(b1-4)][Gal(b1-3)GlcNAc(b1-2)Man(a1-6)]Man(b1-4)GlcNAc(b1-4)GlcNAc
# How it was run: as §1
# [12] = target: Gal(b1-3)GlcNAc(b1-3)Gal(b1-4)Glc
# How it was run: as §1
# [13] = target: Gal(b1-3)[Fuc(a1-4)]GlcNAc(b1-2)Man
# How it was run: as §1
# [14] = target: Gal(b1-3)[Neu5Ac(a2-6)]GlcNAc(b1-4)Gal(b1-4)Glc
# How it was run: as §1
# [15] = target: Gal(b1-4)GlcNAc
# How it was run: as §1
# [16] = target: Gal(b1-4)GlcNAc(b1-2)Man(a1-6)[GlcNAc(b1-2)Man(a1-3)]Man(b1-4)GlcNAc(b1-4)GlcNAc
# How it was run: as §1
# [17] = target: Gal(b1-4)GlcNAc(b1-2)[Gal(b1-4)GlcNAc(b1-4)]Man(a1-3)[GlcNAc(b1-4)][Gal(b1-4)GlcNAc(b1-2)Man(a1-6)]Man(b1-4)GlcNAc(b1-4)GlcNAc
# How it was run: as §1
# [18] = target: Gal(b1-4)GlcNAc(b1-3)Gal(b1-4)GlcNAc(b1-3)Gal(b1-4)GlcNAc(b1-2)Man(a1-3)[Gal(b1-4)GlcNAc(b1-3)Gal(b1-4)GlcNAc(b1-3)Gal(b1-4)GlcNAc(b1-2)Man(a1-6)]Man(b1-4)GlcNAc(b1-4)[Fuc(a1-6)]GlcNAc
# How it was run: as §1
# [19] = target: Gal(b1-4)GlcNAc(b1-3)Gal(b1-4)GlcNAc(b1-3)Gal(b1-4)GlcNAc(b1-3)Gal(b1-4)GlcNAc(b1-2)Man(a1-3)[Gal(b1-4)GlcNAc(b1-3)Gal(b1-4)GlcNAc(b1-3)Gal(b1-4)GlcNAc(b1-3)Gal(b1-4)GlcNAc(b1-2)Man(a1-6)]Man(b1-4)GlcNAc(b1-4)[Fuc(a1-6)]GlcNAc
# How it was run: as §1
# [20] = target: Gal(b1-4)GlcNAc(b1-3)Gal(b1-4)GlcNAc(b1-3)Gal(b1-4)GlcNAc(b1-3)Gal(b1-4)GlcNAc(b1-2)[Gal(b1-4)GlcNAc(b1-3)Gal(b1-4)GlcNAc(b1-3)Gal(b1-4)GlcNAc(b1-3)Gal(b1-4)GlcNAc(b1-6)]Man(a1-6)[Gal(b1-4)GlcNAc(b1-3)Gal(b1-4)GlcNAc(b1-3)Gal(b1-4)GlcNAc(b1-3)Gal(b1-4)GlcNAc(b1-2)Man(a1-3)]Man(b1-4)GlcNAc(b1-4)[Fuc(a1-6)]GlcNAc
# How it was run: as §1
# [21] = target: Gal(b1-4)GlcNAc(b1-3)Gal(b1-4)GlcNAc(b1-3)Gal(b1-4)GlcNAc(b1-3)Gal(b1-4)GlcNAc(b1-3)Gal(b1-4)GlcNAc(b1-2)Man(a1-3)[Gal(b1-4)GlcNAc(b1-3)Gal(b1-4)GlcNAc(b1-3)Gal(b1-4)GlcNAc(b1-3)Gal(b1-4)GlcNAc(b1-3)Gal(b1-4)GlcNAc(b1-2)Man(a1-6)]Man(b1-4)GlcNAc(b1-4)[Fuc(a1-6)]GlcNAc
# How it was run: as §1
# [22] = target: Gal(b1-6)Gal
# How it was run: as §1
# [23] = target: Gal3S(b1-3)GalNAc
# How it was run: as §1
# [24] = target: Gal3S(b1-4)[Fuc(a1-3)]Glc6S
# How it was run: as §1
# [25] = target: Gal6S(b1-4)Glc
# How it was run: as §1
# [26] = target: Gal6S(b1-4)GlcNAc6S
# How it was run: as §1
# [27] = target: GalNAc(b1-4)GlcNAc6S
# How it was run: as §1
# [28] = target: Glc(a1-6)Glc(a1-6)Glc
# How it was run: as §1
# [29] = target: GlcA(b1-3)Gal
# How it was run: as §1
# [30] = target: GlcNAc(a1-4)Gal(b1-4)GalNAc
# How it was run: as §1
# [31] = target: GlcNAc(b1-2)Man(a1-3)[GlcNAc(b1-4)][GlcNAc(b1-2)Man(a1-6)]Man(b1-4)GlcNAc(b1-4)[Fuc(a1-6)]GlcNAc
# How it was run: as §1
# [32] = target: GlcNAc(b1-2)[GlcNAc(b1-4)]Man(a1-3)[GlcNAc(b1-4)][GlcNAc(b1-2)Man(a1-6)]Man(b1-4)GlcNAc(b1-4)GlcNAc
# How it was run: as §1
# [33] = target: GlcNAc(b1-2)[GlcNAc(b1-6)]Man(a1-6)[GlcNAc(b1-2)Man(a1-3)]Man(b1-4)GlcNAc(b1-4)[Fuc(a1-6)]GlcNAc
# How it was run: as §1
# [34] = target: GlcNAc(b1-3)Gal(b1-4)GlcNAc(b1-2)[GlcNAc(b1-3)Gal(b1-4)GlcNAc(b1-6)]Man(a1-6)[GlcNAc(b1-3)Gal(b1-4)GlcNAc(b1-2)Man(a1-3)]Man(b1-4)GlcNAc(b1-4)GlcNAc
# How it was run: as §1
# [35] = target: GlcNAc(b1-3)Gal(b1-4)GlcNAc(b1-3)Gal(b1-4)GlcNAc(b1-2)Man(a1-3)[GlcNAc(b1-3)Gal(b1-4)GlcNAc(b1-3)Gal(b1-4)GlcNAc(b1-2)Man(a1-6)]Man(b1-4)GlcNAc(b1-4)GlcNAc
# How it was run: as §1
# [36] = target: GlcNAc(b1-3)Gal(b1-4)GlcNAc(b1-3)[GlcNAc(b1-3)Gal(b1-4)GlcNAc(b1-3)]GalNAc
# How it was run: as §1
# [37] = target: Kdn(a2-6)Gal(b1-4)GlcNAc
# How it was run: as §1
# [38] = target: Neu5Ac(a2-3)Gal(b1-3)GlcNAc(b1-6)GalNAc
# How it was run: as §1
# [39] = target: Neu5Ac(a2-3)Gal(b1-3)GlcNAc6S
# How it was run: as §1
# [40] = target: Neu5Ac(a2-3)Gal(b1-3)[Neu5Ac(a2-6)]GlcNAc(b1-3)[Fuc(a1-3)[Gal(b1-4)]GlcNAc(b1-6)]Gal(b1-4)Glc
# How it was run: as §1
# [41] = target: Neu5Ac(a2-3)Gal(b1-4)Glc
# How it was run: as §1
# [42] = target: Neu5Ac(a2-3)Gal(b1-4)GlcNAc(b1-3)Gal(b1-3)GlcNAc
# How it was run: as §1
# [43] = target: Neu5Ac(a2-3)Gal(b1-4)GlcNAc(b1-6)[Gal(b1-3)]GalNAc
# How it was run: as §1
# [44] = target: Neu5Ac(a2-3)GalNAc
# How it was run: as §1
# [45] = target: Neu5Ac(a2-6)Gal(b1-4)GlcNAc(b1-2)Man(a1-3)Man(b1-4)GlcNAc(b1-4)GlcNAc
# How it was run: as §1
# [46] = target: Neu5Ac(a2-8)Neu5Ac(a2-3)Gal(b1-3)GalNAc(b1-4)[Neu5Ac(a2-8)Neu5Ac(a2-3)]Gal(b1-4)Glc
# How it was run: as §1
# [47] = target: Neu5Ac(a2-8)Neu5Ac(a2-8)Neu5Ac
# How it was run: as §1
# [48] = target: Neu5Gc(a2-3)Gal(b1-4)GlcNAc
# How it was run: as §1
binder,measurement,setting,value
B1,glycan array binding signal (z-score),[1],4.71
same,glycan array binding signal (z-score),[2],-0.147
same,glycan array binding signal (z-score),[3],-0.29
same,glycan array binding signal (z-score),[4],2.8
same,glycan array binding signal (z-score),[5],3.52
same,glycan array binding signal (z-score),[6],1.28
same,glycan array binding signal (z-score),[7],-0.039
same,glycan array binding signal (z-score),[8],2.45
same,glycan array binding signal (z-score),[9],0.187
same,glycan array binding signal (z-score),[10],-0.485
same,glycan array binding signal (z-score),[11],2.39
same,glycan array binding signal (z-score),[12],-0.671
same,glycan array binding signal (z-score),[13],0.391
same,glycan array binding signal (z-score),[14],0.647
same,glycan array binding signal (z-score),[15],-0.703
same,glycan array binding signal (z-score),[16],-0.684
same,glycan array binding signal (z-score),[17],0.136
same,glycan array binding signal (z-score),[18],13.4
same,glycan array binding signal (z-score),[19],6.4
same,glycan array binding signal (z-score),[20],2.44
same,glycan array binding signal (z-score),[21],2.62
same,glycan array binding signal (z-score),[22],0.332
same,glycan array binding signal (z-score),[23],-0.501
same,glycan array binding signal (z-score),[24],0.696
same,glycan array binding signal (z-score),[25],0.006
same,glycan array binding signal (z-score),[26],0.222
same,glycan array binding signal (z-score),[27],0.053
same,glycan array binding signal (z-score),[28],-0.354
same,glycan array binding signal (z-score),[29],-0.505
same,glycan array binding signal (z-score),[30],-0.32
same,glycan array binding signal (z-score),[31],-0.296
same,glycan array binding signal (z-score),[32],2.33
same,glycan array binding signal (z-score),[33],-0.058
same,glycan array binding signal (z-score),[34],-0.792
same,glycan array binding signal (z-score),[35],0.145
same,glycan array binding signal (z-score),[36],-0.696
same,glycan array binding signal (z-score),[37],-0.282
same,glycan array binding signal (z-score),[38],-0.335
same,glycan array binding signal (z-score),[39],-0.146
same,glycan array binding signal (z-score),[40],-0.727
same,glycan array binding signal (z-score),[41],3.86
same,glycan array binding signal (z-score),[42],-0.415
same,glycan array binding signal (z-score),[43],2.49
same,glycan array binding signal (z-score),[44],-0.458
same,glycan array binding signal (z-score),[45],-0.4
same,glycan array binding signal (z-score),[46],-0.152
same,glycan array binding signal (z-score),[47],-0.546
same,glycan array binding signal (z-score),[48],-0.074
